# Screening data deposited in PubChem BioAssay by several laboratories.
# The list is not random: actives were taken first. Their share in the collection is about 27%.
# CYP2C19 activ: human CYP2C19 activators, primary screen, biochemical, luminescence | Cytochrome P450 2C19 (Homo sapiens), P33261 | recombinant CYP2C19, luciferin-H EGE luminescence; stronger effect = higher value; 0 = fully inhibited enzyme, 1 = untreated enzyme | activation factor at 5 µM | 96,000 tested, under 10 active | AID 1025, 2008;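 active means activation factor of at least 2 at 5 µM in the primary screen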
# CYP2C9 act: human CYP2C9 activators, primary screen, biochemical, luminescence. AID 1024, 2008. recombinant CYP2C9, luciferin-H conversion; stronger effect = higher value; factor 1 = untreated enzyme, 0 = blocked. activation factor at 5 µM. hit rate 1.4% among 96,000;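 active means activation factor of 2 or more for CYP2C9 at a 5 µM dose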
# Target sequence (P11712 whole entry, looked up): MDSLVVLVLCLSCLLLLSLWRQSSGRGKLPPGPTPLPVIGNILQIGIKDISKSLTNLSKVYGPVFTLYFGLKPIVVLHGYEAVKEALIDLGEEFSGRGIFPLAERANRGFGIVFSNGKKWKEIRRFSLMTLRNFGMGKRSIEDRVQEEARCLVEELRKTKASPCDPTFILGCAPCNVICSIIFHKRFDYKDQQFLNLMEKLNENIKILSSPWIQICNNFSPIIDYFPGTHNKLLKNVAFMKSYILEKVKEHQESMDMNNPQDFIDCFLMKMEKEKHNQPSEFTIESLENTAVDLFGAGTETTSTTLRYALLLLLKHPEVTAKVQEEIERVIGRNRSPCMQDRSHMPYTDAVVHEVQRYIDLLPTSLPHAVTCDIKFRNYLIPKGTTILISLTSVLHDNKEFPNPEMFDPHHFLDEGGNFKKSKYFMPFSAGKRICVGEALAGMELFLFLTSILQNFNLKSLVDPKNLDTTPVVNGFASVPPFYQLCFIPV
# sEH act: soluble epoxide hydrolase activators, primary screen, biochemical, human sEH; purified human sEH enzymatic activity, activator screen; Bifunctional epoxide hydrolase 2 (Homo sapiens), P34913; hit rate 0.04% among 91,000; activation, % at 2 µM; in the data active means activation above about 37%
# CYP2C9 inhib: blockers of cytochrome P450 2C9 activity – biochemical, luminescence, ADME assay, primary screen; P11712; CYP2C9 Supersomes, luciferin-H conversion; inhibition, % at 5 µM; hit rate 20% among 96,000;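 active means blocking of liver enzyme CYP2C9 beyond about 50% at 5 µM, limit read from the data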
# sEH inh: soluble epoxide hydrolase inhibitors, primary screen, biochemical, human sEH; recombinant human sEH enzymatic activity assay; inhibition, % at 2 µM; hit rate 0.34% among 91,000; AID 707, 2007; in the data active means inhibition above about 80%
# CYP2C19 inhib: blockers of cytochrome P450 2C19 activity – biochemical, luminescence, ADME assay, primary screen | P33261 | CYP2C19 Supersomes, luciferin-H EGE luminescence, 30 min | inhibition, % at 5 µM | hit rate 21% among 96,000 | AID 778, 2007;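 active means CYP2C19 inhibition above a set limit at 5 µM in the primary screen, cut at about 50% in these data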
# A number is an active result; i = inactive; nt = no result shown.
SMILES,CYP2C19 activ,CYP2C9 act,sEH act,CYP2C9 inhib,sEH inh,CYP2C19 inhib
CCSc1ccc2nnc(-c3ccc(F)cc3)n2n1,i,i,i,i,i,i
O=C(CCN1C(=O)c2ccccc2S1(=O)=O)Nc1ccc2c(c1)OCCO2,i,i,i,59,i,i
O=C(CN1C(=O)C2C3C=CC(C3)C2C1=O)N1CC=C(c2ccccc2)CC1 (stereo not given),i,i,nt,i,nt,i
CC1=CCC(C(=O)O)(C(=O)N/N=C/c2cccs2)C(c2ccc([N+](=O)[O-])cc2)C1 (stereo not given),i,i,i,i,i,i
Cc1cc(C)n(CC(O)Cn2c3ccc(Br)cc3c3cc(Br)ccc32)c(=O)n1 (stereo not given),i,i,i,68.7,i,i
c1ccc(-n2c(-c3ccncc3)nnc2-c2ccco2)cc1,i,i,i,i,i,80
C=CCc1cc(/C=N/NC(=O)CSc2nnc(CCCc3ccc(OC)cc3)o2)cc(OC)c1O,i,i,i,80,i,89
CC(C)Cn1c(CN(C)Cc2ccccc2)nc2c1c(=O)n(C)c(=O)n2C,i,i,i,81,i,i
COc1ccc(NCc2nnc(SCC#N)n2-c2ccccc2OC)cc1,i,i,i,i,i,i
CCOc1ccc(-n2c(SCC(N)=O)nc3c(c2=O)SCC3)cc1,i,i,nt,i,nt,i
O=C(CN1CCN(CC(=O)Nc2ccccc2C(F)(F)F)CC1)Nc1ccccc1F,i,i,i,i,i,84.8
CC(C)C1Cc2[nH]c(=O)c(C(=O)O)cc2CO1 (stereo not given),i,i,i,i,i,i
COC(=O)Nc1nnc(-c2ccccc2Cl)s1,i,i,i,i,i,i
O=C(c1ccc(CS(=O)(=O)c2ccc(Br)cc2)o1)N1CCN(c2ncccn2)CC1,i,i,i,80.9,i,56.1
c1ccc2[nH]c(CSc3nc4ccccc4s3)nc2c1,i,i,i,53,i,98
O=C(Nc1ccc(S(=O)(=O)N2CCCCC2)cc1)c1ccccc1Cl,i,i,i,i,i,i
CCOC(=O)n1c(=O)oc2cc(S(=O)(=O)N3CCCCC3)ccc21,nt,nt,i,nt,i,nt
CCOC(=O)C1CCCN(C(=O)CCn2nc(-c3ccccc3)ccc2=O)C1 (stereo not given),i,i,i,i,i,i
Cc1ccc2nc(NC(=O)CNS(=O)(=O)c3ccc(Br)s3)sc2c1,i,i,nt,63,nt,i
CC(C(=O)N1c2ccc(F)cc2CCC1C)N1C(=O)c2ccccc2C1=O (stereo not given),i,i,i,i,i,69
COc1ccccc1-c1cc(C(=O)NCCN2CCOCC2)no1,i,2.2,i,i,i,i
CCN(CC)C(=O)CSc1nc2ccccc2c(=O)n1CC1CCCCC1,i,i,nt,i,nt,i
CS(=O)c1ccccc1-c1nc(-c2cc(C(F)(F)F)cc(C(F)(F)F)c2)no1 (stereo not given),i,i,i,i,i,i
COc1ccccc1NC(=S)NC(=O)CCCOc1ccc(Cl)cc1Cl,i,i,i,i,i,i
CC1CN(Cc2nc3c(c(=O)[nH]c(=O)n3C)n2CC(N)=O)CC(C)O1 (stereo not given),i,i,i,i,i,i
SMILES,CYP2C19 activ,CYP2C9 act,sEH act,CYP2C9 inhib,sEH inh,CYP2C19 inhib
O=C(CCn1c(=O)sc2ccccc21)NCc1ccco1,nt,nt,i,nt,i,nt
O=C(c1oc2ccccc2c1N1CCCCC1)N1CCCCC1,i,i,i,i,i,i
CC(C)(C)C(=O)[C@@H]1[C@@H]2C(=O)N(c3ccc4c(c3)OCCO4)C(=O)[C@@H]2C2c3ccccc3C=CN21 (stereo not given in full),i,i,nt,57,nt,57
Cc1ccc2nc(-c3cccc(NC(=O)c4ccc5c(c4)OCCO5)c3)oc2c1,i,i,i,87,i,64
CCc1cc(/C(Cc2csc(C)n2)=N/O)c(O)cc1O,i,i,i,i,i,56
CC(=O)C1=C(C)NC(SCC(=O)c2ccc(Cl)cc2)=C(C#N)C1CC(C)C (stereo not given),i,i,i,95.2,i,99.1
COc1cc(-c2nnc(SCC(=O)/C(C#N)=C(\C)N)o2)cc(OC)c1OC,i,i,i,i,i,i
O=C(OCCNC(=O)c1cc2ccccc2oc1=O)c1cccnc1,i,i,i,i,i,i
O=C(NC1CCCCC1)c1ccc(CS(=O)(=O)Cc2ccccc2F)o1,nt,nt,i,nt,i,nt
